# Data: PubChem BioAssay AID488908 (National Center for Advancing Translational Sciences (NCATS), 2010)
# Inconclusive results are not listed. Where a call stands in place of a potency, no number is given. Active and inactive are the calls of the source. The call rests on the fitted dose curve; in most records, active means well fitted inhibition curve with a large enough effect; inconclusive means small, poorly fitted or top-dose-only effect; inactive means flat fitted curve, though single readings scatter.
# Test: Secondary Assay for lipid storage modulators: Cytotoxcity for probe SAR
# Settings: Drosophila S3 cells viability, CellTiter-Glo luminescence, 24 h, with oleic acid added (1 µL, 400 µM); series mostly up to 46.1 µM
# How it was run: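 CellTiter-Glo luminescence read after 24 h at 24 degrees C; embryonic Drosophila S3 cells (5,000/well) were co-treated with oleic acid (400 uM stock) and a range of compound concentrations.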
row,SMILES,Potency
1,COc1ccc(Cl)cc1NC(=O)N1CCN(c2ccccn2)CC1,inactive
2,COc1ccc(CCNC(=O)c2cc3sc(C)cc3n2C)cc1OC,inactive
3,COc1ccc(-n2ncc3c2CCCC3NC(=O)c2cnc(C)cn2)cc1 (centres undefined),15.8 µM (active)
4,CC(C)(C)OC(=O)NC1CCCc2c1cnn2-c1ccc(F)cc1F (centres undefined),9.96 µM (active)
5,CCOc1ccc(CCNC(=O)c2ccc(C3(C(F)(F)F)N=N3)cc2)cc1OCC,inactive
6,COc1ccccc1NC(=S)N1CCN(c2cc(Cl)ccc2C)CC1,inactive
7,CCCn1c(-c2ccc(OC)cc2)cnc1SCC(=O)Nc1nc(C)c(C)s1,inactive
8,O=C(NC1CCCc2c1cnn2-c1ccc(F)cc1F)c1ccccc1 (centres undefined),5.6 µM (active)
9,O=C(CSc1nnc(NCc2ccccc2)s1)Nc1nc(-c2ccc(F)c(F)c2)cs1,inactive
10,CCOc1ccc(CCNC(=O)c2cc3sc(Cl)cc3n2CC)cc1OCC,inactive
11,O=C(NC1CCCc2c1cnn2-c1ccc(F)cc1F)c1ccc(C2(C(F)(F)F)N=N2)cc1 (centres undefined),3.97 µM (active)
12,COc1ccc(-c2csc(NC(=O)CSc3nnc(Nc4ccccc4)s3)n2)cc1,inactive
13,O=C(NC1CCCc2c1cnn2-c1ccc(F)cc1F)C1CCCCC1 (centres undefined),0.791 µM (active)
14,COc1cc(Nc2ncc(F)c(Nc3ccc4c(n3)NC(=O)C(C)(C)O4)n2)cc(OC)c1OC,inactive
15,CCOC(=O)C1CCCN(C(=O)C2(NC(=O)Nc3ccc(F)cc3F)CCCCC2)C1 (centres undefined),inactive
16,CCOC(=O)C1CCN(C(=O)C2(NC(=O)NCc3ccccc3)CCCCC2)CC1,inactive
17,Cc1ccc(-c2cnc(SCC(=O)Nc3nccs3)n2Cc2ccco2)cc1,inactive
18,COc1ccc(Cl)cc1NC(=S)N1CCN(c2ccccc2)CC1,inactive
19,CCOc1ccc(CCNC(=O)c2cc3ccccc3n2C)cc1OCC,inactive
20,CCOC(=O)C1CCN(C(=O)C2(NC(=O)Nc3ccccc3Cl)CC2)CC1,inactive
21,CCn1c(-c2ccc(C)cc2)cnc1SCC(=O)Nc1nc(C)cs1,inactive
22,O=C(NC1CCCc2c1cnn2-c1ccc(F)cc1F)c1cccc(F)c1F (centres undefined),14.1 µM (active)
23,Cc1ccc(C)c(-c2csc(NC(=O)CSc3nnc(Nc4ccc(OC(F)(F)F)cc4)s3)n2)c1,inactive
24,Cc1cn(-c2cc(NC(=O)c3ccc(C)c(Nc4nccc(-c5cccnc5)n4)c3)cc(C(F)(F)F)c2)cn1,inactive
25,COc1ccc(NC(=S)N2CCN(c3cccc(Cl)c3)CC2)c(OC)c1,inactive
26,COc1ccc(Cl)cc1NC(=S)N1CCN(c2cccc(Cl)c2)CC1,inactive
27,O=C(CSc1nnc(NCc2ccccc2)s1)Nc1nc(-c2cccc(Br)c2)cs1,inactive
28,O=C(NC1CCCc2c1cnn2-c1ccc(F)cc1F)c1ccc(C(=O)c2ccccc2)cc1 (centres undefined),11.2 µM (active)
29,O=C(Nc1cccc2nn(-c3ccc(F)cc3)cc12)c1ccccn1,12.5 µM (active)
